The test system of the first test is ABL1(F317I)-nonphosphorylated. The note with it: Compound Concentration (nM):1000.
Regarding `CCc1ccc(Oc2nccc(-c3c(-c4ccc(F)cc4)ncn3C3CCNCC3)n2)cc1` [SB-242719], the “Percent Control” value turned out to be 87%.
As to `COc1cc(N2CCN(C(C)C)CC2)ccc1Nc1nc(Nc2ccc(F)cc2C(=O)NC[C@@H](O)CO)c2cc[nH]c2n1` [GSK1392956A], the “Percent Control” value is listed as 100%.
For `O=C(Nc1n[nH]c2nc(-c3ccc(O)cc3)c(Br)cc12)C1CC1` [SB-725317], the “Percent Control” value came out at 100%.
The same measure, in the same setting: the result for `O=C1Nc2ccc(C(=O)c3ccco3)cc2C1=Cc1cc(Cl)c(O)c(Cl)c1` [GW406108X] reads 89%; that for `COc1cccc(-n2ncc3c(N/N=C/c4ccncc4)ncnc32)c1` [GW784752X], 100%; that for `NS(=O)(=O)c1ccc(N/N=C2\C(=O)Nc3ccc(C(=O)NCc4ccncc4)cc32)cc1` [GW300657X], 85%.
On to `Nc1ncnc2occ(-c3ccc(NC(=O)Nc4cc(C(F)(F)F)ccc4F)cc3)c12` [GW770249X], for which the “Percent Control” value is recorded as 67%.
Turning to `NS(=O)(=O)c1ccc(N/N=C2\C(=O)Nc3ccc(Cl)cc32)cc1` [GW280670X], the “Percent Control” value was 99%.
`COc1cccc(-c2c[nH]c3c(N/N=C/c4ccncc4)ncnc23)c1` [GW814408X]: the “Percent Control” value worked out at 100%.
Same read-out and setting: in the case of `COc1ccccc1-c1cc(/C=C2\C(=O)Nc3ncc(Br)cc32)cc(Br)c1O` [GW442130X] it was 100%; in that of `CC(C)COC(=O)c1ccc2c(c1)/C(=C/Nc1ccc(S(N)(=O)=O)cc1)C(=O)N2` [GW416981X], 100%; in that of `CC1=C(C(=O)Nc2ccc3[nH]ncc3c2)C(c2ccc(Cl)c(Cl)c2)CC(=O)N1` (stereo not drawn) [GSK299115A], 100%.
For `COc1ccc(COc2ccc(Cc3cnc(N)nc3N)cc2OC)cc1` [GW632580X], the “Percent Control” value amounted to 99%.
Regarding `COc1cc(C=NNc2ncnc3c2cnn3-c2ccccc2)ccc1O` [GW513184X], the “Percent Control” value was determined as 92%.
Turning to `Cl.O=C(O[C@H]1CN[C@H](C#Cc2cc3ncnc(Nc4ccc5c(cnn5Cc5ccccc5)c4)c3s2)C1)N1CCOCC1` [GSK200398A], the “Percent Control” value was found to be 89%.

For another test, the system named is ABL1(F317I)-phosphorylated. The note with it: Compound Concentration (nM):1000.
Regarding `COc1cc(/C=N/Nc2ncnc3[nH]ncc23)ccc1O` [GW578748X], the “Percent Control” value is 37%.
In the case of `NS(=O)(=O)c1ccc(N/N=C2\C(=O)Nc3ccc(-c4cnco4)cc32)cc1` [GW276655], the “Percent Control” value is listed as 59%.
Take `CN1CCN(C(=O)c2ccc(NC(=O)Nc3ccc(N(C)c4ccnc(Nc5ccc(CS(C)(=O)=O)cc5)n4)cc3)cc2)CC1.Cl` [GW830263A]: the “Percent Control” value was 69%.
Turning to `CCS(=O)(=O)c1ccc(OC)c(Nc2ncc(-c3cccc(OC)c3)o2)c1` [GW580509X], the “Percent Control” value was 40%.
On the same count and under the same terms, the result for `Cl.O=S1CCN(Cc2ccc(-c3ccc4ncnc(Nc5ccc(OCc6ccccc6)c(F)c5)c4c3)o2)CC1` [GW576924A] reads 96%; that for `CC1=C(C(=O)Nc2ccc3[nH]ncc3c2)C(c2ccc3ccccc3c2)CC(=O)N1` (stereo not drawn) [GSK270822A], 67%.
For the molecule `COc1ccc2c(-c3ccnc(Nc4cccc(OC(F)(F)F)c4)n3)cnn2n1` [GW810372X], the “Percent Control” value was 100%.
As to `Cl.O=C(Nc1ccc(Oc2ccc3[nH]c(NC(=O)c4ccco4)nc3c2)cc1)Nc1cc(C(F)(F)F)ccc1F` [GW683134A], the “Percent Control” value is 53%.
On the same count and under the same terms, the result for `CN(C)c1cc2c(Nc3ccc4c(cnn4Cc4ccccc4)c3)ncnc2cn1` [GW282974X] reads 91%; that for `CCS(=O)(=O)c1ccc(OC)c(Nc2ncc(-c3cccc(F)c3)o2)c1` [GW621970X], 51%.
As to `COc1cc(C)c(N(C)C(=O)CN(C)C)cc1Nc1nc(Nc2cccc(F)c2C(N)=O)c2cc[nH]c2n1` [GSK2219385], the “Percent Control” value stood at 97%.
Still for that read-out and setting: the result for `Cl.c1ccc(Cc2nc3ccc(Nc4ncnc5ccccc45)cc3[nH]2)cc1` [GR269666A] reads 88%; that for `COc1ccc2[nH]c3c4[nH]c5ccc(OC)cc5c4c4c(c3c2c1)C(=O)NC4=O` [GW296115X], 73%; that for `CCn1c(-c2nonc2N)nc2c(C#CC(C)(C)O)nc(OCCNC)cc21.Cl` [GSK949675], 100%.
Same read-out and setting: the result for `CN(C)CCNC(=O)Nc1ccc(N(C)c2ccnc(Nc3ccc(CS(C)(=O)=O)cc3)n2)cc1.Cl` [GW830900A] reads 84%; that for `NS(=O)(=O)c1ccc(N/N=C2\C(=O)Nc3ccc(C(=O)NCCc4c[nH]cn4)cc32)cc1` [GW300660X], 77%.
Regarding `C[C@@H](Oc1cc(-n2cnc3ccc(OC4CCN(C)CC4)cc32)sc1C(N)=O)c1ccccc1Cl` [GSK579289A], the “Percent Control” value is 87%.
As for `NS(=O)(=O)c1ccc(Nc2ncc(-c3ccccc3)o2)cc1` [GW572399X], the “Percent Control” value stood at 87%.

These data come from paper PMC7826789 (International Journal of Molecular Sciences, 2021).
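Note: KINOMEscan scanMAX binding as percent activity remaining versus control; lower means stronger binding.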
